Assay outcomes: PubChem, National Center for Advancing Translational Sciences (NCATS)
Only a selection was taken, and hits are over-represented in it overall.
RXFP1 agonist – RXFP1 (human) receptor agonism; 370,000 compounds, 0.3% hits; Potency, µM (doses to about 57.5 µM), for inactives: at the highest dose activation, actives largely listed as activators; Q9HBX9; HEK293T-RXFP1 cAMP TR-FRET, 30 min; response scale: percent of porcine relaxin response, buffer zero; also: potency is read from the fitted curve at half-maximal effect; % is scaled to controls: 0 for no effect and ±100 for the full control effect; nearly all actives have a fitted effect of over 60% in size
Target sequence (Q9HBX9 whole entry, looked up): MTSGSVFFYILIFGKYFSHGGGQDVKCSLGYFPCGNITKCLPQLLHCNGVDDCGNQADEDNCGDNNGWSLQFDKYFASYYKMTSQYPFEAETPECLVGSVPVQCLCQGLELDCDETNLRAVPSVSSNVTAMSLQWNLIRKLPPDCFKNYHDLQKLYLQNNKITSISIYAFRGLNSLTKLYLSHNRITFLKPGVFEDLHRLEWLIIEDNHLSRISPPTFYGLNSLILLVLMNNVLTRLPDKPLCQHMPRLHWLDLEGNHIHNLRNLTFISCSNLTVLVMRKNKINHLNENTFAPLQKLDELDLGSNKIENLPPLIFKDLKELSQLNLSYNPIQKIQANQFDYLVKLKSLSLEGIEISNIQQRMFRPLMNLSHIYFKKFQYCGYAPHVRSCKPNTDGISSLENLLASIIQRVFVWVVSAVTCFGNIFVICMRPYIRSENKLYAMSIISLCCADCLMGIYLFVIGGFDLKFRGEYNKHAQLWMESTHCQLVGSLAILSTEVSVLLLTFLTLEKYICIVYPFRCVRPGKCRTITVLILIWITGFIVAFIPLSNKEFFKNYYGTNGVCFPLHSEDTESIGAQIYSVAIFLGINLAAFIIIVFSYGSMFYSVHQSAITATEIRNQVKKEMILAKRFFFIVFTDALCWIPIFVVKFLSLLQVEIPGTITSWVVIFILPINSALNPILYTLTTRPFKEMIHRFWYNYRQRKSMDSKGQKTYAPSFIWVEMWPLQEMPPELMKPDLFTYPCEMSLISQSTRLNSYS
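HEK293 cells stably expressing RXFP1, treated 30 min at 37C with compounds plus PDE4 inhibitor Ro 20174; cAMP measured by HTRF TR-FRET. Normalized to buffer and 29 nM porcine relaxin; EC50 by Hill fit.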
PTHR1 ag – agonists of human PTHR1 parathyroid hormone receptor; HEK293 GP2 PTHR1 cells, GloSensor cAMP luminescence, 1 h; 410,000 compounds, 0.075% hits; Potency, µM (doses to about 115 µM), without a hit: at the top dose activation, usual class: activators; Q03431; also: potency is read from the fitted curve at half-maximal effect; nearly all actives have a fitted effect of over 55% in size
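HEK-293-derived GP2 cells expressing PTHR1 and a GloSensor cAMP reporter, 3,000/well, plated overnight, given luciferin plus IBMX (each 0.5 mM as added) for 1 h at 37 °C, then compound for 1 h at 37 °C. Luminescence was read after 15 min at room temperature.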
NPSR antag – antagonists of human neuropeptide S receptor cAMP signaling. Q6W5P4. CHO-NPSR cells, cAMP TR-FRET, antagonist mode. Potency, µM (highest dose often 38.3 µM), inactives show at the top dose activity change, negative = inhibition, usual class: inhibitors. 220,000 compounds, 1% hits. AID 1461; also: potency is read from the fitted curve at half-maximal effect; % is scaled to controls: 0 for no effect and ±100 for the full control effect; nearly all actives have a fitted effect of over 50% in size
RXFP1 antagonist – RXFP1 (human) relaxin receptor antagonism; Q9HBX9; HEK293-RXFP1, relaxin-stimulated cAMP HTRF, 30 min; active compounds read low; activity change, negative = inhibition, % at 57.5 µM; 350,000 compounds, 0.59% hits; AID 1259400;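 active = activity change of -60% or lower, but not beyond a set lower limit; inconclusive = change between -60% and -40%, or beyond the set limit; inactive = change above -40%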; also: % is scaled to controls: 0 for no effect and ±100 for the full control effect
TSHR antagonist – antagonists of human thyroid stimulating hormone receptor. AID 504810. TSHR-expressing cells, TSH-stimulated cAMP HTRF, 2 h; active compounds read low. 330,000 compounds, 0.2% hits. activity change, negative = inhibition, % at 11.5 µM;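 active = activity change below a set negative limit, meaning inhibition stronger than a set level, cut at about -70% in these data; inconclusive = activity change between two set negative limits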; also: % is scaled to controls: 0 for no effect and ±100 for the full control effect
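Inhibition of cAMP made by TSHR-expressing cells under TSH stimulation (4nM final, EC80; 2 h, 37 deg C) is quantified with a one-step lysis HTRF kit, anti-cAMP cryptate versus cAMP-d2.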
TCR act – activators of T cell receptors; primary human leukocytes, anti-CD3, IL-2 HTRF, 48 h; 330,000 tested, under 10 active; Potency, µM (top dose mostly 9.22 µM), for the others: top-dose activation of IL-2 secretion, hits mostly activators; AID 504894; also: % of control where 0% means no effect
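Primary human leukocytes incubated 48 hr with anti-CD3 beads plus compound, without co-stimulation. Secreted IL-2 measured by HTRF (europium cryptate/d2 anti-IL-2 pair, 320 nm excitation, 665 nm emission).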
An asterisk follows results filed as active; i = inactive; ? = inconclusive; / = no result given; [ ] = dose if it differs, or a comment. Unless noted, calls follow the shape of the dose curve; as a rule, active = well fitted curve in the direction sought with a large enough effect; inconclusive = small, poorly fitted or top-dose-only effect, or another doubt; inactive = no such curve, though single readings can be large; an effect the other way counts as inactive or inconclusive.

SMILES	RXFP1 agonist	PTHR1 ag	NPSR antag	RXFP1 antagonist	TSHR antagonist	TCR act
COc1cc(CN(C(=O)c2cccc(C)c2)c2ccccn2)cc(OC)c1OC	4%	i	/	/	/	/
O=c1[nH]c(C2CCN(S(=O)(=O)c3ccccc3)CC2)nc2c1nnn2Cc1cccc(Cl)c1	2%	-40%	/	5	1	0%
CC(=O)N1CCc2c(sc(NC(=O)C3CCN(S(=O)(=O)c4cccs4)CC3)c2C(N)=O)C1	1%	-18%	/	-60*	-2	4%
CCc1cccc(NC(=O)c2cn3c4c(ccc(Cl)c4c2=O)OC(C)C3)c1 (centres undefined)	?	-4%	/	-6	/	/
COC(=O)C(Cc1csc2ccc(Cl)cc12)NC(=O)c1ccc(Cl)cc1 (centres undefined)	-1%	-11%	13%[7.67 µM]	-68*	?	0%
Cc1ccn2c(NCc3ccccc3)c(-c3cccs3)nc2c1	10%	-11%	-49%	-77*	2	2%
CC(=O)c1ccc(O)c(C(N)=O)c1	/	/	/	-18	/	/
CCC(CN)=C(c1ccccc1)c1ccccc1	/	/	/	-17	/	/
O=C(CN1C(=O)c2ccccc2C1=O)Nc1ccc(S(=O)(=O)N2CCOCC2)cc1	2%	i	-9%	-82*	9	-4%
CC(=Cc1ccccc1)C(=O)c1ccccc1	/	-6%	/	1	/	/
CCOc1cc(/C=N/Nc2nc(N3CCCC3)nc(N3CCCC3)n2)ccc1O	-5%	-28%[57.5 µM]	13µM*	-7	4	1%[46.1 µM]
O=C(CCN1CCOCC1)c1ccc(N2CCCCC2)cc1	0%	-2%	/	/	-26	9%
CC(=O)N1CCc2c(sc3nc(SCC(C)C)n(-c4ccc(C)c(Cl)c4)c(=O)c23)C1	-1%	-5%	/	/	/	/
Cc1ccc(NS(=O)(=O)c2ccc3c(c2)[C@H]2C=CC[C@H]2[C@@H](c2ccc(F)cc2)N3)cc1C	-1%	-29%	/	-17	/	/
Cc1cccc(OCCCn2c(CCNC(=O)C(C)(C)C)nc3ccccc32)c1	-2%	-30%	/	-4	/	/
CC(C)(C)c1ccc(OCC(=O)N(Cc2ccco2)Cc2ccccc2F)cc1	-4%	i	/	-95*	/	/
CCc1ccccc1NC(=O)CCn1cccn1	1%	12%	/	-12	/	/
CCc1sc(C(=O)Nc2ccc3c(c2)OCO3)cc1C	/	-23%	/	-63*	/	0%
O=C(CCCCCNc1nc(=S)[nH]c2ccccc12)NCCC1=CCCCC1	6%	-19%	-48%	-63*	-6	-4%
Cc1cccc(CNC(=O)c2cc3cc(S(=O)(=O)N4CCCCC4)ccc3n2C)c1	-2%	-50%	/	-4	/	/
Cc1ccc(CN2C(=O)c3ccccc3Sc3ccc(C(=O)NCCCN4CCOCC4)cc32)cc1	-2%	23%	/	0	-138*	1%
CCOC(=O)CSC1=Nc2ccccc2C2=NC(CCC(=O)NCc3ccccc3)C(=O)N12 (centres undefined)	19%	i	/	-5	/	/
CC(C)=NNc1nc2c(c(=O)[nH]c(=O)n2C)n1CCc1ccccc1	0%	i	8%	-70*	4	6%
Cc1ccc(-c2csc(NS(=O)(=O)c3cccc(F)c3)n2)o1	/	i	/	-75*	0	2%[46.1 µM]
COc1cc(/C=N/NC(=O)c2ccccc2O)ccc1OCC(=O)Nc1ccccc1	3%	i	/	/	-20	7%
SMILES	RXFP1 agonist	PTHR1 ag	NPSR antag	RXFP1 antagonist	TSHR antagonist	TCR act
COC(=O)c1nc2n(n1)C(c1cccc(Cl)c1)C1=C(CCCC1=O)N2 (centres undefined)	3%	i	-7%[46.1 µM]	/	-85*	3%
CCCc1cc(C(=O)N2CCCC(Cc3cccc(Cl)c3)(C(=O)OCC)C2)n(C)n1 (centres undefined)	-7%	-27%	/	-64*	-8	2%
Nc1nc(SCC(=O)N2CCN(c3ccccc3)CC2)n[nH]1	-1%	-4%	/	2	1	7%
CCCCNC(=O)C(CC)Sc1nnc(-c2cccc(F)c2)c(-c2cccc(F)c2)n1 (centres undefined)	0%	i	/	-26	/	/
C=CCOc1cccc(C2C(C(=O)c3ccc(C)o3)=C(O)C(=O)N2c2nccs2)c1 (centres undefined)	?	-14%[57.5 µM]	5µM*	-6	17	4%
Cc1cccc(NC(=O)CN2CCc3cc4c(cc3C2C)OCCCO4)c1 (centres undefined)	0%	-22%	/	-13	14	-1%
O=C(O)C1CC=CCC1C(=O)N1CCN(c2nc(-c3ccccc3Cl)c3cc(Br)ccc3n2)CC1 (centres undefined)	29%	-20%	13µM*	-25	-16	3%
COc1ccc(N2CCN(S(=O)(=O)CCNC(=O)c3ccc(C(F)(F)F)cc3)CC2)cc1	1%	17%	/	5	/	/
Cc1ccc(-n2c(O)c(C=Nc3ccccc3-c3n[nH]c(=S)[nH]c3=O)c3ccccc3c2=O)cc1C	5%	-35%	1.3µM*	-37	17	/
Cc1nc2ccccc2c(N)c1C(=O)/C=C/c1ccccc1	-1%	-96%	/	-83*	6	-5%
O=C(O)c1cccc(NC2=C(Cl)C(=O)c3ccccc3C2=O)c1	7%	0%	?	-20	-83*	-1%
COc1ccc(CCNC(=O)C(=O)NCC(c2cccs2)S(=O)(=O)c2ccccc2)cc1 (centres undefined)	-2%	i	/	/	/	/
COc1ccccc1CNS(=O)(=O)c1ccc(-n2cccn2)cc1	1%	-21%	/	-2	-111*	0%
COc1ccc(-n2c(=O)c3ccccc3n(CC(=O)NCCc3ccccc3)c2=O)c(OC)c1	-1%	-43%	/	-7	/	/
Cc1ccc(-n2c(O)c(C=Nc3ccccc3-c3n[nH]c(=S)[nH]c3=O)c3ccccc3c2=O)c(C)c1	-1%	-30%	-57%	-24	-9	6%
COC(=O)c1nc2n(n1)C(c1cccc(Cl)c1)C1=C(CC(C)(C)CC1=O)N2 (centres undefined)	2%	-12%	-5%[46.1 µM]	/	0	-2%
Cc1ccc(CNC(=O)CSc2ncc(S(=O)(=O)c3ccc(C)c(Cl)c3)c(=O)[nH]2)cc1	0%	-9%	/	/	/	/
Cc1[nH]c(=S)c(C#N)c(C)c1CCC#N	0%	9%	7%	-119*	-7	0%
